CYP2C19 inhib = blockers of cytochrome P450 2C19 activity – biochemical, luminescence, ADME assay, primary screen | 21% of 96,000 active | CYP2C19 Supersomes, luciferin-H EGE luminescence, 30 min | P33261 | inhibition, % at 5 µM;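 active = CYP2C19 inhibition above a set limit at 5 µM in the primary screen, cut at about 50% in these data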;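 note: plate controls were negative control wells for no effect and 2.5 mM tranylcypromine positive control for full effect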
Measles CPE = compounds protecting cells from measles virus cytopathic effect, primary screen, measles RdRp inhibitor project, single point, MLSMR library, absorbance | Measles virus-infected cells, CPE protection | 1.5% of 140,000 active | protection (pct of control), % at 4 µM; in the data active = protection mostly above about 24%, no sharp cut-off; inactive = mostly below about 26%
CYP2C9 inhib = blockers of cytochrome P450 2C9 activity – biochemical, luminescence, ADME assay, primary screen. P11712. CYP2C9 Supersomes, luciferin-H conversion. inhibition, % at 5 µM. 20% of 96,000 active. AID 777, 2007;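 active = blocking of liver enzyme CYP2C9 beyond about 50% at 5 µM, limit read from the data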
Target sequence (P11712 whole entry, looked up): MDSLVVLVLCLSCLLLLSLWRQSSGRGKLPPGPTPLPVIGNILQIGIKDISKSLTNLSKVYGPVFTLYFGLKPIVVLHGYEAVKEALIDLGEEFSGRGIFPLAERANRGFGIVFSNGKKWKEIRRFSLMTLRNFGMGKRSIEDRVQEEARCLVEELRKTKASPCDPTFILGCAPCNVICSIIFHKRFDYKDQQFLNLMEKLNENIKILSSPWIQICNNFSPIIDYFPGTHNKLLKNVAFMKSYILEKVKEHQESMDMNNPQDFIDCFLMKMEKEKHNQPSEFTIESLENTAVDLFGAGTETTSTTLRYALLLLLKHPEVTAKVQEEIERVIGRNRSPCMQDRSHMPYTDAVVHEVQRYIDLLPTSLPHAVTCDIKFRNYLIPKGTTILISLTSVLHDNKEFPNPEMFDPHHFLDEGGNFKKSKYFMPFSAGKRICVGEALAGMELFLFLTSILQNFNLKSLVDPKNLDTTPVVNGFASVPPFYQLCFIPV
CYP2C19 act = human CYP2C19 activators, primary screen, biochemical, luminescence; Cytochrome P450 2C19 (Homo sapiens), P33261; recombinant CYP2C19, luciferin-H EGE luminescence; stronger effect = higher value; 0 = fully inhibited enzyme, 1 = untreated enzyme; activation factor at 5 µM; 96,000 tested, under 10 active;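 active = activation factor of at least 2 at 5 µM in the primary screen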;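 note: 0 = wells with 2.5 mM tranylcypromine and 1 = vehicle-only wells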
CYP2C9 activ = human CYP2C9 activators, primary screen, biochemical, luminescence; recombinant CYP2C9, luciferin-H conversion; stronger effect = higher value; factor 1 = untreated enzyme, 0 = blocked; activation factor at 5 µM; 1.4% of 96,000 active;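 active = activation factor of 2 or more for CYP2C9 at a 5 µM dose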;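 note: 0 = sulfaphenazole-blocked wells and 1 = vehicle-only wells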
* marks the source's active call; other numbers are inactive results. Most compounds without a hit are left out; they make up all but 22% or so of the library.

NCC12CC3CC(CC(O)(C3)C1)C2 was read as CYP2C19 inhib 14, Measles CPE 9, CYP2C9 inhib 5, CYP2C19 act 0.9 and CYP2C9 activ 0.9.
`COc1cc(C)ccc1S(=O)(=O)N1CCN(C23CC4CC(CC(C4)C2)C3)CC1` gave CYP2C19 inhib -5, Measles CPE 3, CYP2C9 inhib -25, CYP2C19 act 1 and CYP2C9 activ 1.3.
Screening CC(=O)c1cccc(NC(=O)N2CCc3ccccc3C2)c1 returned CYP2C19 inhib 68*, Measles CPE 9, CYP2C9 inhib 56*, CYP2C19 act 0.3 and CYP2C9 activ 0.4.
`Nc1ccc(-c2nc3ccc(C(=O)O)cc3s2)cc1` gave Measles CPE 16.
Screening O=C(CCC(=O)OCc1ccc(C(=O)Oc2ccccc2)cc1)Nc1cccc2ccccc12 returned CYP2C19 inhib 5, Measles CPE 79*, CYP2C9 inhib 46, CYP2C19 act 0.9 and CYP2C9 activ 0.5.
COC(=O)Nc1ccc(S(=O)(=O)N2CCCC(C(=O)Nc3cccnc3)C2)cc1 (centres undefined) was read as CYP2C19 inhib 5, Measles CPE 13, CYP2C9 inhib 40, CYP2C19 act 1 and CYP2C9 activ 0.6.
`CN(NC(=O)c1ccc(Cl)cc1)c1cccc(Cl)n1` gave CYP2C19 inhib 56*, Measles CPE 12, CYP2C9 inhib -22, CYP2C19 act 0.4 and CYP2C9 activ 1.2.
Screening CC(OC(=O)c1cc2sccc2n1C)C(=O)NCc1cccs1 (centres undefined) returned CYP2C19 inhib 45, Measles CPE 27, CYP2C9 inhib 77*, CYP2C19 act 0.5 and CYP2C9 activ 0.2.
O=C(NCc1ccncc1)c1cccc(Cn2cc(Br)cn2)c1 was read as CYP2C19 inhib 88*, Measles CPE 3, CYP2C9 inhib 90*, CYP2C19 act 0.1 and CYP2C9 activ 0.1.
Screening O=C(NCc1ccc2c(c1)OCO2)C1CC(=O)N(c2ccc(O)cc2)C1 (centres undefined) returned CYP2C19 inhib 25, Measles CPE 12, CYP2C9 inhib -113, CYP2C19 act 0.7 and CYP2C9 activ 2.1*.
COc1ccccc1OCC(=O)Nc1cccc(C(=O)N2CCOCC2)c1 was read as CYP2C19 inhib -1, Measles CPE 5, CYP2C9 inhib 17, CYP2C19 act 1 and CYP2C9 activ 0.8.
`O=c1cc(-c2ccccc2)c2ccc(O)c(CN3CCCCC3)c2o1` gave CYP2C19 inhib -4, Measles CPE 3, CYP2C9 inhib -8, CYP2C19 act 1 and CYP2C9 activ 1.1.
Screening Cc1ccccc1C(C(=O)NCc1ccccc1)N(Cc1ccco1)C(=O)c1ccccn1 (centres undefined) returned CYP2C19 inhib 54*, Measles CPE 1, CYP2C9 inhib 34, CYP2C19 act 0.5 and CYP2C9 activ 0.7.
`COc1ccc(Nc2nnc(SCc3cc(=O)n4ccsc4n3)s2)cc1` gave CYP2C19 inhib 49, Measles CPE 19, CYP2C9 inhib 41, CYP2C19 act 0.5 and CYP2C9 activ 0.6.
For Clc1ccc(CSc2nccn2Cc2ccccc2)cc1 the results were CYP2C19 inhib 93*, Measles CPE 42, CYP2C9 inhib -9, CYP2C19 act 0.1 and CYP2C9 activ 1.1.
`Cc1cc(C)cc(N(CC(=O)Nc2ccccc2-c2ccccc2)S(=O)(=O)c2ccccc2)c1` gave Measles CPE 7.
`Cn1c(=O)c2cc(S(=O)(=O)NC(C(=O)Nc3cccc(F)c3)c3ccccc3)ccc2n(C)c1=O` (centres undefined) gave CYP2C19 inhib 22, Measles CPE 13, CYP2C9 inhib 23, CYP2C19 act 0.8 and CYP2C9 activ 0.8.
Screening O=C(CNCC1CCCCC1)Nc1ccccc1N1CCCCC1 returned CYP2C19 inhib 74*, Measles CPE 9, CYP2C9 inhib 48, CYP2C19 act 0.3 and CYP2C9 activ 0.5.
`N#CCc1ccc(NS(=O)(=O)c2cccs2)cc1` gave CYP2C19 inhib 86*, Measles CPE 7, CYP2C9 inhib 72*, CYP2C19 act 0.1 and CYP2C9 activ 0.3.
`CCCCC(O)(CCCC)C(=O)NN(C(=O)OC)c1ccccc1` gave Measles CPE 5.
Screening CC1=C(C(=O)OCC2CCCO2)C(c2ccncc2)C2=C(CCCC2=O)N1 (centres undefined) returned CYP2C19 inhib 75*, Measles CPE 6, CYP2C9 inhib 48, CYP2C19 act 0.2 and CYP2C9 activ 0.5.
Screening CCCn1c(C)cc(C(=O)COC(=O)c2cc(S(=O)(=O)NCC(C)C)c(Cl)cc2Cl)c1C returned CYP2C19 inhib 66*, Measles CPE 9, CYP2C9 inhib 39, CYP2C19 act 0.3 and CYP2C9 activ 0.6.
For O=C(COc1ccc(Cl)cc1Cl)Nc1ccc(Cl)cn1 the results were CYP2C19 inhib 58*, Measles CPE 9, CYP2C9 inhib 14, CYP2C19 act 0.4 and CYP2C9 activ 0.9.
`CCOc1ccc(NC(=O)NC23CC4CC(CC(C4)C2)C3)cc1` gave Measles CPE 3.
`O=C(OCC(=O)N1CCN(C(=O)c2ccco2)CC1)c1ccccc1OCc1ccc(Cl)cc1` gave CYP2C19 inhib 39, Measles CPE 6, CYP2C9 inhib 77*, CYP2C19 act 0.6 and CYP2C9 activ 0.2.
For Cc1sc2ncn(CC(=O)OC(C)C(=O)NC(C)(C)C)c(=O)c2c1C (centres undefined) the results were CYP2C19 inhib 67*, Measles CPE 8, CYP2C9 inhib 27, CYP2C19 act 0.3 and CYP2C9 activ 0.7.
`Cn1c(=O)c2c(SCC(=O)Nc3ccc4c(c3)OCCO4)nc(CC(C)(C)C)nc2n(C)c1=O` gave CYP2C19 inhib 59*, Measles CPE 3, CYP2C9 inhib 74*, CYP2C19 act 0.4 and CYP2C9 activ 0.3.
Screening O=C(NC(=S)NCc1ccccc1)C1CCCCC1 returned CYP2C19 inhib 22, Measles CPE 20, CYP2C9 inhib 14, CYP2C19 act 0.8 and CYP2C9 activ 0.9.
For COc1cc(COc2ccc3c(C)c(Cc4ccccc4)c(=O)oc3c2)cc(OC)c1OC the results were CYP2C19 inhib 36, Measles CPE 16, CYP2C9 inhib 57*, CYP2C19 act 0.6 and CYP2C9 activ 0.4.
For CC1=C(C(=O)OCC(C)C)C(c2ccccc2Cl)NC(=O)N1C (centres undefined) the results were CYP2C19 inhib 98*, Measles CPE 22, CYP2C9 inhib 84*, CYP2C19 act 0 and CYP2C9 activ 0.2.
O=Cc1ccccc1Oc1ccccc1 was read as CYP2C19 inhib 12, Measles CPE 4, CYP2C9 inhib 6, CYP2C19 act 0.9 and CYP2C9 activ 0.9.

Compound activity as filed in PubChem BioAssay.
